Measured values: PubChem BioAssay (EPA / NIEHS)
The source made the active and inactive calls. How the source made its calls: active means hit-call score of the fitted dose curve at least 0.9, where 1 is the maximum; inactive means score below 0.9.

The compounds below were run on CD38, CD38 (gene 952) (assay: BSK_SAg_CD38: BioMAP Diversity Plus: SAg Assay for CD38 Biomarker Activity (AID 2283087)). Details: primary human HUVEC with PBMC; actives raise or lower the signal.
Method: BSK_SAg is a cell-based, multiplexed-readout assay that uses umbilical vein endothelium and peripheral blood mononuclear cells, a human vascular primary cell co-culture, with measurements taken at 24 hours after chemical dosing in a 96-well plate.BSK_SAg_CD38 is one of 10 assay component(s) measured or calculated from the BSK_SAg assay. It is designed to make measurements of enzyme-linked immunosorbent assay, a form of binding reporter, as detected with fluorescence intensity signals by Enzyme-linked immunosorbent assay technology.Data from the assay component BSK_SAg_CD38 was analyzed into 1 assay endpoint. This assay endpoint, BSK_SAg_CD38, was analyzed with bidirectional fitting relative to DMSO as the negative control and baseline of activity. Using a type of binding reporter, gain or loss-of-signal activity can be used to understand changes in the signaling as they relate to the gene CD38. Furthermore, this assay endpoint can be referred to as a primary readout, because this assay has produced multiple assay endpoints where this one serves a signaling function. To generalize the intended target to other relatable targets, this assay endpoint is annotated to the cytokine intended target family, where the subfamily is other cytokine.
The levels of cell surface (or secreted, indicated by the prefix "s") biomarker endpoints were measured by ELISA. Overt cytotoxicity to cells in confluent adherent cultures (all systems other than the BT system) was assessed by measuring total protein levels using sulforhodamine B (SRB) staining in parallel cultures at the time of biomarker measurements, indicated as SRB endpoints. For proliferation assays for adherent cell types, individual cell types are cultured at sub-confluence and relative cell numbers quantified by SRB staining at time points optimized for each system (48 h: 3C and CASM3C systems; 72 h: BT and HDF3CGF systems; 96 h: SAg system). SRB was performed by staining cells with 0.1% SRB after fixation with 10% TCA and reading wells at 560 nm.Viability and proliferation of PBMC (T cells) was quantified by Alamar Blue reduction for the SAg and BT systems. For PBMC viability (referred to as PBMC Cytotoxicity within the assay endpoint names), cells were plated (75,000/well in a 96-well plate) and then chemical samples added for 1 h before addition of activators, SEB and TSST-1 (20 ng/mL final concentration each). Cells were incubated for 90 h. Then, Alamar Blue (20 uL/well) (Invitrogen, Cat DAL1100) was added for 6 h, and the plates were read with a fluorescence microplate reader at 546/580 nm (excitation/emission). For PBMC proliferation, cells were plated and activated as above but incubated for only 16 h prior to addition of Alamar Blue. Plates were read after 6 h.

Structure (SMILES) | outcome | AC50
CC(=O)O[C@]1(C(C)=O)CC[C@H]2[C@@H]3C[C@H](C)C4=CC(=O)CC[C@]4(C)[C@H]3CC[C@@]21C | inactive | 
c1ccc2sc(SN(C3CCCCC3)C3CCCCC3)nc2c1 |  | 7.65 µM (active)
BrC1CCC(Br)C(Br)CCC(Br)C(Br)CCC1Br (stereo not given) |  | 4.57 µM (active)
COc1cc(C=O)ccc1OC(=O)C(C)C | inactive | 
CC(C)c1ccc(C(C)C)cc1 | inactive | 
CCCCCCCCCC=O |  | 29.3 µM (active)
CCCCCCCCC=O | inactive | 
CCC(=O)OCc1ccccc1 | inactive | 
C=C[Si](OCC)(OCC)OCC | inactive | 
Cc1ccc(O)c(C(C)(C)C)c1 |  | 37 µM (active)
Cc1ccc(Nc2ccc(O)c3c2C(=O)c2ccccc2C3=O)cc1 | inactive | 
C[C@H]1C[C@@H]2[C@H]([C@@H](O)C[C@@]3(C)[C@H]2CC[C@]3(O)C(=O)CO)[C@@]2(C)C=CC(=O)C=C12 | inactive | 
NCCNCCN | inactive | 
CCc1c(C)cc(N)c(CC)c1N | inactive | 
O=[N+]([O-])c1cc(C(F)(F)F)ccc1Cl | inactive | 
CCCCC(CC)COCCC#N (stereo not given) | inactive | 
CCCCC/C=C/C=C/C=O |  | 31.7 µM (active)
O=C1OC2(c3cc(Br)c(O)c(Br)c3Oc3c2cc(Br)c(O)c3Br)c2c(Cl)c(Cl)c(Cl)c(Cl)c21 |  | 5.04 µM (active)
O=C(O)c1cn(C2CC2)c2cc(N3CCNCC3)c(F)cc2c1=O | inactive | 
Cc1cc(C2(c3cc(C)c(O)cc3C)OS(=O)(=O)c3ccccc32)c(C)cc1O | inactive | 

Structure (SMILES) | outcome | AC50
N#Cc1ccc(CC(=NNC(=O)Nc2ccc(OC(F)(F)F)cc2)c2cccc(C(F)(F)F)c2)cc1 | inactive | 
c1ccc2c(c1)c1cccc3ccc4cccc2c4c31 | inactive | 
O=C=NC1CCC(CC2CCC(N=C=O)CC2)CC1 (stereo not given) | inactive | 
Nc1cc([N+](=O)[O-])ccc1Cl | inactive | 
Cc1ccc2n[nH]nc2c1 | inactive | 
CC(C)Oc1ccccc1O | inactive | 
O=C1CCCCCCCCCCCCCCO1 | inactive | 
CC[Si](OC(C)=O)(OC(C)=O)OC(C)=O | inactive | 
CC1CCC(C(C)CS)CC1S (stereo not given) |  | 32.8 µM (active)
CC(C)(COC(=O)c1ccccc1)COC(=O)c1ccccc1 | inactive | 
C#C[C@]1(O)CC[C@H]2[C@@H]3CCC4=Cc5oncc5C[C@]4(C)[C@H]3CC[C@@]21C | inactive | 
CC1COc2ccccc2N1C(=O)C(Cl)Cl (stereo not given) |  | 10.4 µM (active)
CC(=O)[C@H]1CC[C@H]2[C@@H]3CC=C4C[C@@H](O)CC[C@]4(C)[C@H]3CC[C@]12C | inactive | 
CCCCC(CC)COC(=O)/C=C\C(=O)OCC(CC)CCCC (stereo not given) | inactive | 
CN(CCOc1ccc(CC2SC(=O)NC2=O)cc1)c1ccccn1 (stereo not given) |  | 20 µM (active)
OC1OC[C@@H](O)[C@H](O)[C@H]1O (stereo not given in full) | inactive | 
CC(=O)Nc1ccccc1O | inactive | 
OC[C@H]1O[C@H](O[C@]2(CCl)O[C@H](CCl)[C@@H](O)[C@@H]2O)[C@H](O)[C@@H](O)[C@H]1Cl | inactive | 
O=P(c1ccccc1)(c1ccccc1)c1ccccc1 | inactive | 
COC(=O)c1ccc(C)cc1 | inactive | 
